ChEMBL document CHEMBL3433997, “St. Jude Leishmania screening dataset” (2016)

What was measured:
Format in all cases: functional
[1] = target: Solute carrier family 2, facilitated glucose transporter member 1 (Homo sapiens) (UniProt P11166); assay: ST_JUDE_LEISH: Cytotoxicity at 2uM final concentration against transgenic Leishmania Mexicana promastigotes LmGLUT1 that are glucose transport deficient and complemented with the human glucose transporter GLUT1. Activity is measured by DNA content using SYBR green in vitro
[2] = target: Hexose transporter 1 (Plasmodium falciparum) (UniProt O97467); assay: ST_JUDE_LEISH: Cytotoxicity at 2uM final concentration against transgenic Leishmania Mexicana promastigotes LmPfHT that are glucose transport deficient and complemented with the Plasmodium falciparum hexose transporter. Activity is measured by DNA content using SYBR green in vitro
[3] = target: Glucose transporter (Leishmania mexicana) (UniProt O61059); assay: ST_JUDE_LEISH: Cytotoxicity at 2uM final concentration against transgenic Leishmania Mexicana promastigotes LmGT2 that are glucose transport deficient and complemented with the L. Mexicana glucose transporter 2. Activity is measured by DNA content using SYBR green in vitro

Sequence of Solute carrier family 2, facilitated glucose transporter member 1 (Homo sapiens) (P11166 whole entry): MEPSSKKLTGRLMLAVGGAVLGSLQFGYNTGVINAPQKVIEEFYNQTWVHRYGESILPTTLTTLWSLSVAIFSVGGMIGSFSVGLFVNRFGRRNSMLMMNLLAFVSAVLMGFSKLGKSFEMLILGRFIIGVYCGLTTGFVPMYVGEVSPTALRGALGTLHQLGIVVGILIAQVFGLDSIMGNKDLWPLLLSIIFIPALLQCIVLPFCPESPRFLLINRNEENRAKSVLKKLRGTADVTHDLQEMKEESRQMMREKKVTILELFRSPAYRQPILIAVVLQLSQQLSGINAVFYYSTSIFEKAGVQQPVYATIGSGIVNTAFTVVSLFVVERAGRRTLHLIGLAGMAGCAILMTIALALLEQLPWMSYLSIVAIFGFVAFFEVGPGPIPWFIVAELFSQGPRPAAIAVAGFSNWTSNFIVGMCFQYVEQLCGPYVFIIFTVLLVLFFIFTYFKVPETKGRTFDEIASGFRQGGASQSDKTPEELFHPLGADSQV

Row | SMILES | inhibition [1] [%] | inhibition [2] [%] | inhibition [3] [%]
1 | Cc1ccc(NC(=O)c2ccc(Cl)c(Cl)c2)cc1-c1ccc(C(=O)Nc2ccncc2)cc1 | -0.14 | 0.86 | -1.3
2 | CCOc1ccc(Br)cc1/C=C/C(=O)Nc1ccc2c(c1)CN(C)CCC2 | 4.12 | 5.18 | 4.34
3 | O=C(Nc1ccc(Cl)cc1)Nc1cccc(-c2ccc(-c3nc4cc(F)ccc4[nH]3)cc2)c1 | 6.12 | 1.78 | 4.76
4 | CCC(=C(CC)c1ccc(O)c(CNC2CCCCC2)c1)c1ccc(O)c(CNC2CCCCC2)c1 | 23.6 | 8.98 | -1.26
5 | O=c1cc(NCCCNCc2cc3c(Cl)cc(Cl)cc3[nH]2)[nH]c2ccccc12 | -0.67 | -0.16 | -0.14
6 | O=C(NCc1cccc(F)c1)Nc1ccc(-c2ccc(-c3nc4cc(C(F)(F)F)ccc4[nH]3)cc2)cc1 | 0.8 | -0.45 | 1.77
7 | Cc1ccc(NC(=O)c2c(C)noc2-c2snnc2C)cc1 | 3.24 | 4.05 | 3.02
8 | NC(Cc1cccc(I)c1)C(=O)NCC1CCCO1 (stereo not drawn) | 1.94 | 0.37 | 0.96
9 | CCNc1cc(C(=O)N[C@@H](Cc2ccoc2)[C@H](O)CNC(C)CCCC(C)C)cc(N2CCCCS2(=O)=O)c1 (stereo partly drawn) | 1.42 | 0.7 | 0.83
10 | COCC(C)n1c(SCC(=O)Nc2cc(C(F)(F)F)ccc2Cl)nc2ccccc2c1=O (stereo not drawn) | 6.25 | 4.88 | 2.72
11 | COc1ccc(OC)c2c1CC1NCC2c2c(OC)ccc(OC)c21 (stereo not drawn) | 2.86 | 2.69 | 0.54
12 | COc1ccc(CNCc2cccc(-c3csc(-c4nc5ccccc5[nH]4)c3)c2)cc1 | -1.65 | -1.34 | 2.49
13 | COc1ccc(-c2cccc(NC(=O)c3cccc(Cl)c3)c2)cc1CN1CCCC1 | 7.71 | 5.81 | -1.22
14 | O=C(Nc1ccc2oc(-c3ccc(Cl)cc3Cl)nc2c1)c1ccc([N+](=O)[O-])o1 | 88.9 | 54.3 | 11
15 | COc1ccc(-c2cc(C(=O)N[C@@H](Cc3ccccc3)C(=O)NCCN3CCCCC3)ccc2O)cc1 | 5.18 | 2.26 | 4.04
16 | COc1ccc2nccc([C@@H](O)CN3CCC(NC(=O)c4cc5c(F)cc(F)cc5[nH]4)CC3)c2c1 | 18.1 | 20.8 | 8.41
17 | Cc1ccc(C(=O)Nc2ccc(-c3nc4ccccc4[nH]3)cc2)cc1S(=O)(=O)N1CCOCC1 | 2.29 | 1.71 | 0.77
18 | O=C(c1ccc([N+](=O)[O-])o1)N1CCN(c2ccccc2)CC1 | 3.6 | 1.95 | 1.09
19 | CCN(CC)CCN(Cc1ccc(-c2ccc(Br)cc2)cc1)C(=O)Cn1c(CCc2cccc(F)c2F)nc(=O)c2ccccc21 | 2.2 | 3.29 | 6.05
20 | N=C(N)NCCCC(=O)NCC(N)=O | 5.44 | 8.67 | 2.28
21 | Cc1cc(NC(=O)NCCN2CCC(NC(=O)c3cccc(Br)c3)C2)c2ccccc2n1 (stereo not drawn) | 0.36 | 0.24 | 2.62
22 | CC(=O)c1ccc(NC(=O)NNC(=O)c2ccc(CCN3CCC(c4nc(COCC(F)(F)F)c(-c5ccc(F)cc5)o4)CC3)cc2)cc1 | 0.31 | 0.69 | -1.37
23 | CCCc1cc(Cc2cnc(N)nc2N)cc2c1OC(C)(C)C2 | 5.74 | 3.03 | 2.58
24 | CCOC(=O)c1ccc(NC(=O)N[C@@H](Cc2ccc(O)cc2)C(=O)NC2CCN(Cc3ccc4c(c3)OCO4)CC2)cc1 | 0.57 | 2.47 | 0.58

Row | SMILES | inhibition [1] [%] | inhibition [2] [%] | inhibition [3] [%]
25 | COc1ccccc1Cc1c(C)nc2nc(N)nc(N)c2c1C | 6.33 | 4.07 | 7.13
26 | Clc1cc(Nc2ncnc3sc(C#C[C@H]4CCCN4)cc23)ccc1OCc1cccnc1Cl | 3.83 | 4.71 | 3.35
27 | CCOC(=O)NC1=NC(C)(C)N(OCCCOc2cc(Cl)c(Cl)cc2Cl)C(NC(=O)OCC)=N1 | 2.08 | 0.27 | 1.36
28 | Clc1ccc(CNC2CCN(CC3CCCCC3)CC2)cc1 | 5.87 | 11.2 | 10.2
29 | N#Cc1cccc(C(=O)Nc2cccc(-c3ccc(CN4CCCC4)cc3)c2)c1 | 1.56 | 2.56 | 2.89
30 | Fc1cccc(Nc2nc(NCCc3ccc(Cl)cc3)nc(Nc3cccc(F)c3)n2)c1 | 2.39 | 2.12 | -4.86
31 | CC(C)n1nc(C(=O)N2CCN(c3ccccc3)CC2)c2ccccc2c1=O | 1.27 | -0.42 | -0.69
32 | COc1cc2nc(N3CC(C)N(C(=O)Cc4ccc(-c5ccccc5)cc4)C(C)C3)nc(N)c2cc1OC (stereo not drawn) | 6.24 | 5.22 | 3.8
33 | CCC(C(C)C)n1ccc2c3c(N)nc(N)nc3ccc21 (stereo not drawn) | 81.6 | 84.6 | 66.6
34 | CC(=O)Nc1nnc(SCc2c(C)cc(C(C)(C)C)cc2C)s1 | 0.82 | -2.97 | 1.06
35 | COc1c(C2CCN(CCN3CCC(CNC(=O)c4ccc(-c5ccc(C#N)cc5)cc4)CC3)CC2)ccc2c1CCCC2 | 3.97 | 8.83 | 8.54
36 | CCC(C)c1ccc(Nc2nc(C)cc(N(CC)CCCN3CCCCC3)n2)cc1 (stereo not drawn) | -1.09 | 0.87 | 1.67
37 | O=S(=O)(c1cc(Cl)c(Cl)cc1Cl)N1CCCCC(c2ccc(C(F)(F)F)cc2)=N1 | -0.66 | 0.43 | 0.91
38 | N#Cc1ccccc1Sc1ccccc1C(=O)Nc1ccc2ccccc2n1 | 7.84 | 11.5 | 7.12
39 | CN(C)CC1c2[nH]c3ccccc3c2CCN1C(=O)Nc1ccc(Cl)c(Cl)c1 (stereo not drawn) | 5.56 | 7.79 | 5.8
40 | C[C@H](Cc1ccc(C[C@@H](C)NC[C@H](O)c2cccc(Cl)c2)cc1)NC[C@H](O)COc1ccccc1 | 1.99 | 1.95 | 3.59
41 | Cn1cc(C(=O)Nc2cccc(-c3cccc(-c4nc5ccccc5[nH]4)c3)c2)n(C)c1=O | 4.31 | 2.7 | 2.54
42 | Cc1cnc(CNCc2ccc(S(=O)(=O)Nc3ccc(Oc4cccc(Cl)c4)cc3)cc2)cn1 | 5.34 | 2.83 | 2.07
43 | CC(=O)N/N=C/[C@H](CCc1ccccc1)NC(=O)[C@H](CC(C)C)NC(=O)c1ccc(F)cc1 | 6.34 | 4.34 | 4.68
44 | CCCCCCN(CCCCCC)CC(O)c1c(OC)ccc2ccccc12 (stereo not drawn) | 3.35 | 5.37 | 5.56
45 | COc1ccc(CCn2c(=N)c(C(=O)NCc3ccccc3)cc3c(=O)n4ccccc4nc32)cc1 | 12.9 | 12.8 | 8.6
46 | c1cnc2ccc(NCc3ccc(-c4ccc(CNC5CCCC5)cc4)cc3)cc2c1 | 0.93 | 0.1 | -6.73
47 | C=CCOC(=O)N1CCC(CNCc2cccc(-c3ccc(-c4nc5ccccc5[nH]4)s3)c2)C1 (stereo not drawn) | 1.51 | 1.79 | 1.26
48 | CC(=O)c1cccc(NC(=O)NC2CCN(CCCCCNC(=O)/C=C/c3ccc(Cl)c(Cl)c3)CC2)c1 | 1.56 | 2.6 | 5.52

Row | SMILES | inhibition [1] [%] | inhibition [2] [%] | inhibition [3] [%]
49 | COc1cc2nc(NCCc3cccc(Cl)c3)nc(NCc3ccccc3)c2cc1OC | 5.15 | 6.21 | 1.06
50 | Cc1nc(C)c(CC(=O)Nc2ccc(-c3cccc(-c4nc5cc(C(F)(F)F)ccc5[nH]4)c3)cc2)s1 | 13 | 10.6 | 8.58
51 | O=c1cc(NCCCNCc2sc(Br)c(Br)c2Br)[nH]c2ccccc12 | 10.5 | 9.87 | 10.4
52 | COc1ccc2nccc([C@@H](O)CN3CCC(NCc4ccc5c(c4)NC(=O)CS5)CC3)c2n1 | 0.52 | 2.86 | -3.81
53 | O=C(Cc1ccc(NC(=O)c2ccc(O)c(-c3ccc(Cl)c(Cl)c3)c2)cc1)NCCN1CCOCC1 | -2.69 | -1.17 | -1.61
54 | Oc1ccccc1CN1CCCC(COC(c2ccc(F)cc2)c2ccc(F)cc2)C1 (stereo not drawn) | 3.68 | 3.28 | 0.55
55 | COc1ccc(NC(=O)c2cc(-c3ccc(NC(C)=O)cc3)cnc2N)cc1 | 2.25 | 2.66 | 0.5
56 | Cc1cc(C(=O)CSc2nc3ccccc3n2-c2ccccc2)c(C)n1C1CCS(=O)(=O)C1 (stereo not drawn) | 0.82 | -1.32 | 0.44
57 | Cc1ccc(NC(=O)Nc2ccccc2)cc1-c1ccc(C(=O)Nc2ccncc2)cc1 | 9.17 | 7.89 | 9
58 | CCN1CCN(c2cc(C)c3cc(NC(=O)c4cncc(Br)c4)ccc3n2)CC1 | -0.07 | -1.3 | -2.43
59 | CN1CCC=C(C(=O)NCC(C)(C)c2nc(-c3ccc(Cl)c(O)c3)c(-c3ccncc3)[nH]2)C1 | 6.76 | 9.88 | 7.7
60 | Cc1ccnc(-n2c(C)cc(C=C3SC(=Nc4ccccc4)N(Cc4ccco4)C3=O)c2C)c1 | 2.02 | 2.85 | 4.69
61 | COc1ccc(-c2cc(C(=O)N[C@@H](CC3CCCCC3)C(=O)NC3CCCc4ccccc43)ccc2O)cc1 (stereo partly drawn) | 0.11 | -0.02 | 1.1
62 | O=C(N[C@@H](CC1CCCCC1)C(=O)NC1CCCc2ccccc21)c1ccc(O)c(-c2ccc(Cl)c(Cl)c2)c1 (stereo partly drawn) | 1.23 | 0.75 | 0.12
63 | COCCNCc1cccc(-c2ccccc2CN(C(=O)c2ccc3c(c2)OCO3)c2ccc(OC)cc2)c1 | 4.69 | 4.93 | 3.25
64 | COC(=O)c1cccc(CNCc2cccc(-c3csc(-c4nc5ccccc5[nH]4)c3)c2)c1 | 9.3 | 8.51 | 6.38
65 | Cc1c(C(=O)N2CCCC(C(F)(F)F)C2)sc2cccc(F)c12 (stereo not drawn) | 8.1 | 6.02 | 5.83
66 | COc1ccnc(NCCCNCc2cn(S(=O)(=O)c3ccccc3)c3ccccc23)c1 | 2.74 | 3.67 | 0.11
67 | CCCn1c(=N)c(C(=O)NCCc2ccccc2)cc2c(=O)n3cccc(C)c3nc21 | 5.16 | 7.01 | 2.32
68 | Cc1noc(C)c1-c1cccc(CNCc2cccc(-c3cccc(-c4nc5cccc(C)c5[nH]4)c3)c2)c1 | -0.61 | -0.81 | -0.78
69 | CCN(CCCN1CCCCC1)c1cc(C)nc(Nc2ccc(C)c(C)c2)n1 | 4.78 | 5.75 | 4.45
70 | COc1ccc2c(NN=Cc3cccc(F)c3)ccnc2c1 | 2.99 | 2.22 | 4.14
71 | CCC(C)NC(=O)CN1CN(c2ccccc2)C2(CCN(C(=O)c3ccc(C(C)(C)C)cc3)CC2)C1=O (stereo not drawn) | 3.34 | 2.77 | 1.7
